Assay outcomes as filed in PubChem.
Only some compounds are listed: those with a hit (about 9.9% of all), similar ones and a draw of the others.
MCF10A rereplic – inducers of DNA re-replication in MCF 10A breast cells | MCF 10A DNA re-replication, Hoechst nuclear intensity, 48 h | Potency, µM (doses to about 46.1 µM), for the others: top-dose activity, positive = re-replication, most hits filed as activators | 350,000 compounds, 2.9% hits | AID 624296; further: potency means the concentration at half of the fitted maximal effect; % of control where 0% means no effect; nearly all actives have a fitted effect of over 50% in size
KB-3-1 cytotox – KB-3-1 parental cell cytotoxicity; KB-3-1 viability, CellTiter-Glo ATP luminescence, 72 h; 400,000 compounds, 1.4% hits; Potency, µM (doses to about 46.1 µM), most hits filed as cytotoxic; further: potency means the concentration at half of the fitted maximal effect; on the % scale 0 is the no-effect control and ±100 the full control effect; nearly all actives have a fitted effect of over 60% in size
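Using CellTiter-Glo luminescence, growth of non-resistant KB-3-1 adenocarcinoma cells is assessed 72 h after pin-tool compound addition at 37 °C. Normalized responses across the concentration series yield fitted curves.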
IL1B secr inh – inhibitors of inflammasome signaling (IL-1 beta secretion). THP-1 LPS/ATP IL-1B secretion, AlphaLISA, 16 h; active compounds read low. activity change, % at 57.5 µM. 360,000 compounds, 4.7% hits. AID 743279; in the data active means activity change below about -50%; inconclusive means mostly about -30% to -49%; further: on the % scale 0 is the no-effect control and ±100 the full control effect
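THP-1 cells pretreated 1 hr with compounds (up to 57.5 uM final), then stimulated with LPS (250 ng/mL final) plus ATP (1.25 mM final); secreted IL-1B measured by AlphaLISA after 16 hr, decreased signal indicating inhibition.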
SW480 rerep – DNA re-replication induction in SW480 cells; SW480 DNA re-replication, Hoechst DNA content imaging, 48 h; Potency, µM (highest dose often 46.1 µM), without a hit: at the top dose re-replication activation, most hits filed as activators; 340,000 compounds, 1.8% hits; further: potency means the concentration at half of the fitted maximal effect; % of control where 0% means no effect; nearly all actives have a fitted effect of over 55% in size
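Per well, 250 cells were exposed to pinned compound for 48 hr. Nuclear DNA was visualised with Hoechst (40 min, 37 C) and total object intensity recorded by fluorescence scanning.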
KB-V1 MDR tox – kills drug-selected multidrug resistant KB-V1 cells; KB-V1 MDR cells viability, CellTiter-Glo, 72 h; Potency, µM (series often up to 46.1 µM), actives largely listed as cytotoxic; 400,000 compounds, 3.4% hits; further: potency means the concentration at half of the fitted maximal effect; on the % scale 0 is the no-effect control and ±100 the full control effect; nearly all actives have a fitted effect of over 60% in size
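Cytotoxicity via CellTiter-Glo luminescence after 72 h compound exposure at 37 degrees C. Cells: drug-selected KB-V1 line, DMEM phenol-red free plus 10% FBS. Compounds tested at multiple concentrations; normalized data fitted to concentration-effect curves.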
* marks the source's active call; other numbers are inactive results; i = inactive; u = inconclusive; x = not tested or not shown; ! = not active in a repeat; [ ] = another dose, or the depositor's remark. Unless noted, the call rests on the fitted dose curve; in most records, active means well fitted curve in the direction sought with a large enough effect; inconclusive means small, poorly fitted or top-dose-only effect, or another doubt; inactive means no such curve, though single readings can be large; an effect the other way counts as inactive or inconclusive.

SMILES	MCF10A rereplic	KB-3-1 cytotox	IL1B secr inh	SW480 rerep	KB-V1 MDR tox
Cc1ccc(NS(=O)(=O)Cc2ccccc2)cc1Cl	2.6%	i	-86.5*	u	i
COc1ccc(C(=O)c2cn[nH]c2-c2cc(Cl)ccc2O)cc1	22.1%	u	-11.3	u	18.4µM*
CC(C)CN1CCC(=O)N([C@H](CSc2ccccc2)Cc2ccccc2)CC1	u	u	-16.9	u	13µM*!
COc1ccccc1/C=C/c1nc(C#N)c(N2CCN(c3ccccc3)CC2)o1	x	i	x	x	i
C#CCNC(=O)C1=C[C@@H](c2cn(C(C)=O)c3ccccc23)C[C@@H](OCc2ccc(CO)cc2)O1	5.2%	i	16.6	u	u
O=C(CN1c2cccc3cccc(c23)S1(=O)=O)N1CCN(c2ccccc2)CC1	8.8%	i	10.6	2.4%	9.2µM*
CCOc1ccc(S(=O)(=O)N2CCOCC2)cc1NC(=O)CSCc1ccc(C)cc1	u	18.4µM*	24.9	u	u
Cc1ccc(S(=O)(=O)N(CC(=O)Nc2ccc3c(c2)OCO3)c2cc(Cl)cc(Cl)c2)cc1	x	i	x	x	i
O=C(Nc1ccccc1)C1=C[C@H](c2ccc(Br)cc2)C[C@H](OCc2ccc(CO)cc2)O1	u	i	-52.9*	11.3%[9.22 µM]	i
COc1ccccc1NC(=O)CSc1ncc2c(n1)-c1ccccc1N(Cc1ccccc1C)S2(=O)=O	x	u	x	x	i
O=C(CCCc1ccccc1)N=C1SC2CS(=O)(=O)CC2N1c1ccccc1F (centres undefined)	-0.8%	i	43.6	7.2%	u
c1ccc(N2CC3COc4ccccc4C3=N2)cc1 (centres undefined)	13µM*	i	48.4	14.6µM*	i
COC(=O)[C@]12CCCCC=C1N(Cc1ccc3c(c1)OCO3)C(=O)[C@H](CC(=O)NCc1cccc3ccccc13)C2	x	u	-11.1	x	23.1µM*
CC1Cc2cc(/C=C3/SC(N4CCC(C(N)=O)CC4)=NC3=O)ccc2O1 (centres undefined)	-13.0%	u	x	13µM*	i
COc1ccccc1C(=O)N1CCN(c2cccc(C(F)(F)F)c2)CC1	11.2µM*	5.17µM*	-2.0	23.1µM*	2.91µM*
CCOCCC(=O)Nc1ccc2c(c1)c(=O)n(C)n2CC=C(C)C	x	3.66µM*	-13.3	x	i
COc1ccc(N2CCN(C(=O)CN3C(=O)NC(C)(c4ccc5ccccc5c4)C3=O)CC2)cc1 (centres undefined)	3.4%	23.1µM*	-10.1	13.9%	2.31µM*
Cc1ccc(S(=O)(=O)NNC(=O)C2Cc3c(ccc4ccccc34)O2)cc1 (centres undefined)	6.8%	i	49.0	-5.4%	i
Cc1ccccc1Cn1c(C)c(C(=O)NCc2ccc(Cl)c(Cl)c2)sc1=O	x	i	u	x	u
C=CCNS(=O)(=O)NC(=O)C1=C(N2CCCC2)COC1=O	4.6%	u	0.0	-23.0%	i
c1ccc(-c2nnc3sc(CN4CCc5ccccc54)cn23)cc1	-1.7%	20.6µM*	-1.0	-0.3%	u
CCCOc1ccc(-c2cc(C(F)(F)F)c(C#N)c(SCC(=O)O)n2)cc1	u	i	-71.0*	-0.8%	i
CCOC(=S)SCC(=O)Nc1nc(-c2ccc(Br)cc2)cs1	8.2µM*	5.17µM*	-100.4*	u	5.8µM*
Cc1ccc(C=Nc2ccccc2C(=O)Nc2ccccc2)cc1	u	i	21.9	-1.3%	i
Cc1ccccc1OCCC(=O)OCC(=O)NNC(=O)c1cccs1	5.4%	i	-0.5	13.0%	i
O=c1[nH]c2ccccc2nc1Cc1ccccc1	18.5%	i	0.0	-19.0%	i
CCn1c(=O)cc(SCC(=O)N2CCN(c3ccccn3)CC2)c2ccccc21	9.6%	i	-14.4	-2.2%	u
CC(C)(C)c1ccc(C(=O)N2CCN(CCNC(=O)C(=O)NCc3ccc(Cl)cc3)CC2)cc1	u	u	-67.3*	u	i
O=C(c1ccco1)N1CCC(c2nc3c(nnn3Cc3ccccc3Cl)c(=O)[nH]2)CC1	2.8%	i	9.7	-0.2%	i
Cc1ccc(NC(=O)c2cc3c(=O)[nH]c4ccccc4c3n2C)cc1F	x	i	x	x	u
